Results filed as inconclusive are left out. Activity calls are given as the source filed them. Unless noted, calls follow the shape of the dose curve; as a rule, active = well fitted curve in the direction sought with a large enough effect in the repeat runs; inconclusive = weak or mixed curves; inactive = no such curve, though single readings can be large; an effect the other way counts as inactive or inconclusive.
Columns and labels:
[1] = molecular target: Retinoic acid receptor RXR-alpha (Homo sapiens) (UniProt P19793); assay: qHTS assay to identify small molecule agonists of the RXR signaling pathway (AID 1159527; calls by dose curve; also: nearly all actives have a fitted effect of over 35% in size)
How it was run: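 Agonist mode; 9-cis retinoic acid positive control. HEK 293T UAS-bla reporter cells, 2% charcoal-stripped FBS, 16 hr compound exposure at 37 C/5% CO2. LiveBLAzer B/G FRET substrate 2 hr RT; ex 405, em 460/530 nm.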

[2] = qHTS assay to identify small molecule agonists of the RXR signaling pathway - cell viability counter screen (AID 1159529); also: series mostly up to about 77 µM; nearly all actives have a fitted effect of over 50% in size
How it was run: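 Luminescence from CellTiter-Glo (30 min, RT) measured viability in the same wells as the beta-lactamase reporter readout. Cells: GeneBLAzer RXR-alpha HEK 293T, 2% charcoal-stripped FBS. Compound exposure 16 hr, 37 C.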

[3] = qHTS assay to identify small molecule antagonists of the retinoid acid receptor (RAR) signaling pathway - cell viability counter screen (AID 1159551); also: nearly all actives have a fitted effect of over 35% in size
How it was run: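 C3RL4 cells were seeded overnight at 37 C, then treated with compounds plus 1 uM (final) retinol for 6 h at 37 C. Viability was read as ATP by CellTiter-Glo luminescence after 30 min at room temperature.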

[4] = qHTS assay to identify small molecule antagonists of the retinoic acid receptor (RAR) signaling pathway (AID 1159552; also: nearly all actives have a fitted effect of over 50% in size)
How it was run: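 Luminescence from a RARE luciferase reporter in C3RL4 cells served as read-out. Cells received compounds together with 1 uM final retinol and incubated 6 hr at 37 C before detection reagent was added for 30 min at room temperature.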

[5] = qHTS assay to identify small molecule agonists of the retinoic acid receptor (RAR) signaling pathway (AID 1159553)
How it was run: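 C3RL4 cells carrying a RARE luciferase reporter were plated overnight at 37 C, then exposed to compounds in DMSO for 6 hr at 37 C and 5% CO2. Luminescence was read 30 min after luciferase reagent addition at room temperature.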

[6] = qHTS assay to identify small molecule antagonists of the estrogen related receptor (ERR) signaling pathway from Tox21 library - cell viability counter screen (AID 1224834); also: nearly all actives have a fitted effect of over 30% in size
How it was run: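 ERR reporter cells were plated 6 h before compound addition, then exposed to test compounds in DMSO for 17.5 h at 37 C. Viability was read as CellTiter-Fluor fluorescence after a 30-minute incubation at 37 C.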

[7] = molecular target: Luciferin 4-monooxygenase (Photinus pyralis) (UniProt P08659); assay: qHTS assay to identify small molecule inhibitors of firefly luciferase (AID 1224835); also: series mostly up to about 120 µM; nearly all actives have a fitted effect of over 25% in size
How it was run: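 Quantitative HTS format; KM concentrations of both substrates. Purified P. pyralis FLuc activity quantified from luminescence images.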

[8] = qHTS assay to identify small molecule agonists of the constitutive androstane receptor (CAR) signaling pathway - cell viability counter screen (AID 1224836); also: series mostly up to about 92 µM; nearly all actives have a fitted effect of over 45% in size
How it was run: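 Viability read-out: CellTiter-Fluor fluorescence after 23 h compound exposure at 37 C/5% CO2 in double-stable HepG2-CYP2B6-hCAR cells, with PK11195 present at 0.75 uM final; compounds tested in 15-point titration.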

[9] = qHTS assay to identify small molecule antagonists of the constitutive androstane receptor (CAR) signaling pathway - cell viability counter screen (AID 1224837); also: series mostly up to about 92 µM; nearly all actives have a fitted effect of over 45% in size
How it was run: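 HepG2 cells stably expressing hCAR and a CYP2B6-2.2kb reporter were plated and pre-incubated 4 hr at 37 C/5% CO2, then given compounds at 15 concentrations plus 50 nM CITCO (final). After 23 hr, viability was read by CellTiter-Fluor fluorescence.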

[10] = molecular target: Nuclear receptor subfamily 1 group I member 3 (Homo sapiens) (UniProt Q14994); assay: qHTS assay to identify small molecule antagonists of the constitutive androstane receptor (CAR) signaling pathway (AID 1224838); also: nearly all actives have a fitted effect of over 40% in size
How it was run: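 HepG2 cells stably co-transfected with hCAR and a CYP2B6-2.2kb luciferase reporter were seeded 4 h before compound addition at 15 concentrations. Cells were stimulated with 50 nM CITCO (final) for 24 h at 37 C; luciferase luminescence was then read.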

[11] = molecular target: Nuclear receptor subfamily 1 group I member 3 (Homo sapiens) (UniProt Q14994); assay: qHTS assay to identify small molecule agonists of the constitutive androstane receptor (CAR) signaling pathway (AID 1224839);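 also: HepG2 cells stably carrying human CAR and a CYP2B6 luciferase reporter; series mostly up to about 92 µM; nearly all actives have a fitted effect of over 15% in size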
How it was run: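 Luminescence read-out (ONE-Glo, 30 min, room temperature) from double-stable HepG2-CYP2B6-hCAR cells exposed 24 h to 15-point compound series in presence of 0.75 uM PK11195 final.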

[12] = qHTS assay to identify small molecule antagonists of the estrogen related receptor signaling pathway with the pleiotropic PPARgamma coactivator (PGC) from Tox21 10K library - cell viability counter screen (AID 1224840; active = well fitted cell-killing curve with a large enough effect in the repeat runs, not every such curve was filed as active; also: nearly all actives have a fitted effect of over 40% in size)
How it was run: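 PGC/ERR cells were seeded at 2,000 cells/well and left 6 hours at 37 C/5% CO2 before pin-tool addition of compounds in DMSO. After 17.5 hours at 37 C, CellTiter-Fluor was added and fluorescence read 30 minutes later.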

[13] = molecular target: Thyrotropin receptor (Homo sapiens) (UniProt P16473); assay: qHTS assay to identify small molecule agonists of the thyroid stimulating hormone receptor (TSHR) signaling pathway (AID 1224843; calls by dose curve; also: nearly all actives have a fitted effect of over 45% in size)
How it was run: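 Cell line HEK293 with TSHR; density 800/well. Exposure 30 min RT. Readout HTRF cAMP (cAMP-d2/anti-cAMP-cryptate), 1 h RT before reading.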

[14] = qHTS assay to identify small molecule agonists of the hypoxia (HIF-1) signaling pathway - cell viability counter screen (AID 1224844; calls by dose curve; also: nearly all actives have a fitted effect of over 50% in size)
How it was run: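 HRE-bla ME-180 cells in medium with 0.5% dialyzed FBS were preincubated 5 hrs at 37C, exposed to compounds for 17 hrs, then viability was read as CellTiter-Glo luminescence after 30 min at room temperature, in the reporter wells.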

[15] = qHTS assay to identify small molecule agonists of H2AX (AID 1224845; active = well fitted activation curve with a large enough effect in the signal ratio in the repeat runs, not every such curve was filed as active; the % refers to the signal ratio)
How it was run: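 Wild-type CHO-K1 cells plated overnight, then exposed 3 hr at 37C to compounds at 15 concentrations (0.76% DMSO). Lysed, then HTRF anti-pH2AX(S139)-cryptate/anti-H2AX-d2 detection after 24 hr at room temperature; emissions 665 and 620 nm.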

[16] = qHTS assay to identify small molecule agonists of the hypoxia (HIF-1) signaling pathway (AID 1224846; active = well fitted activation curve with a large enough effect in the signal ratio in the repeat runs, not every such curve was filed as active; the % refers to the signal ratio)
How it was run: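 HRE-bla ME-180 cells (beta-lactamase reporter under hypoxia response element) were plated at 2,000 cells/well in medium with 0.5% dialyzed FBS, rested 5 hrs, then given compounds in DMSO for 17 hrs at 37C, 5% CO2. Reporter induction was read with CCF4-AM FRET substrate.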

[17] = qHTS assay to identify small molecule agonists of H2AX - cell viability counter screen (AID 1224847; calls by dose curve; also: top concentration of the series differs between compounds; nearly all actives have a fitted effect of over 30% in size)
How it was run: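 CHO-K1 wt, 1000 cells/well, o/n 37C; cpds 15 conc, 3 h 37C, 0.76% DMSO; CellTiter-Glo, 30 min RT, luminescence.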
% is scaled to controls: 0 for no effect and ±100 for the full control effect.

Chain of Nuclear receptor subfamily 1 group I member 3 (Homo sapiens) (Q14994 whole entry, looked up): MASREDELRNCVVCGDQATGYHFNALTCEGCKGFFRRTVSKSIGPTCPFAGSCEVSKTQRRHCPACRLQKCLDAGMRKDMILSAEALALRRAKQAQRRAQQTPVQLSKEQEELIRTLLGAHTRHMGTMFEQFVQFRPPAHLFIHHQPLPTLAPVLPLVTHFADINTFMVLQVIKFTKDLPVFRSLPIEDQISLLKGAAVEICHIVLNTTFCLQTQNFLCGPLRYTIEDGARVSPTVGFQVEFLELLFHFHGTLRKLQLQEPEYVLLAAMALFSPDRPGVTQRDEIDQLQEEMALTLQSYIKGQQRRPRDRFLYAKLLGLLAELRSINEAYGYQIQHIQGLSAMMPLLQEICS
Chain of Retinoic acid receptor RXR-alpha (Homo sapiens) (P19793 whole entry, looked up): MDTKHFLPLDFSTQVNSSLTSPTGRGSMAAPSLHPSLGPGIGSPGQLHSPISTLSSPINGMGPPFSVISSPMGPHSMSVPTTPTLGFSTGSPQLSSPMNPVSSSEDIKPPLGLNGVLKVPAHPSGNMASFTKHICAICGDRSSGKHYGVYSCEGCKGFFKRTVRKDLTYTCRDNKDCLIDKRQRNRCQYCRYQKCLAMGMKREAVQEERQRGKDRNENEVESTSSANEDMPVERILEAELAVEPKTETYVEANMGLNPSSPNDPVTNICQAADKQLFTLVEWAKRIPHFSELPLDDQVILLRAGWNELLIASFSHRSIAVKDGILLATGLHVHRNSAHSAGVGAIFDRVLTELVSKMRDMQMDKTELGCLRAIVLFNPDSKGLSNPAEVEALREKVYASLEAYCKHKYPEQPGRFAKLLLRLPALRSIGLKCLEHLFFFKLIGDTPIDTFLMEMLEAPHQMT
Chain of Thyrotropin receptor (Homo sapiens) (P16473 whole entry, looked up): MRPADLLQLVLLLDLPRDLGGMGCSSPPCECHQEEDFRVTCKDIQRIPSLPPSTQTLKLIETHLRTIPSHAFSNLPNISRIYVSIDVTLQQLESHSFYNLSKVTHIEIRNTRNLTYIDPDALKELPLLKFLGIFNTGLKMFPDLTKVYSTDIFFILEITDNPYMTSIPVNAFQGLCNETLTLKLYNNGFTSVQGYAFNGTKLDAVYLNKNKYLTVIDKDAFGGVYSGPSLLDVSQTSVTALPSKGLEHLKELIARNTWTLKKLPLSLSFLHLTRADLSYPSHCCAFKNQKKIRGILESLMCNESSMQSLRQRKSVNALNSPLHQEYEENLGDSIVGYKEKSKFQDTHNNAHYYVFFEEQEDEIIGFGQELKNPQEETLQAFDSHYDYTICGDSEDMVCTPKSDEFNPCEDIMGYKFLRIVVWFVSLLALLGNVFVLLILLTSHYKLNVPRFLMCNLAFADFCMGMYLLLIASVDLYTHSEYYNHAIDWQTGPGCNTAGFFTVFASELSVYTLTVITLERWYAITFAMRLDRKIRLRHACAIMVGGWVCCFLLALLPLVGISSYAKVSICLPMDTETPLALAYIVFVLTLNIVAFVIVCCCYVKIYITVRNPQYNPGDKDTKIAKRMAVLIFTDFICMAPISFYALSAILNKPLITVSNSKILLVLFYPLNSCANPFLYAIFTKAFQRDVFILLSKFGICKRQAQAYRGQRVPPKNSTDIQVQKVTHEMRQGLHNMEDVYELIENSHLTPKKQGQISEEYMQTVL
Chain of Luciferin 4-monooxygenase (Photinus pyralis) (P08659 whole entry, looked up): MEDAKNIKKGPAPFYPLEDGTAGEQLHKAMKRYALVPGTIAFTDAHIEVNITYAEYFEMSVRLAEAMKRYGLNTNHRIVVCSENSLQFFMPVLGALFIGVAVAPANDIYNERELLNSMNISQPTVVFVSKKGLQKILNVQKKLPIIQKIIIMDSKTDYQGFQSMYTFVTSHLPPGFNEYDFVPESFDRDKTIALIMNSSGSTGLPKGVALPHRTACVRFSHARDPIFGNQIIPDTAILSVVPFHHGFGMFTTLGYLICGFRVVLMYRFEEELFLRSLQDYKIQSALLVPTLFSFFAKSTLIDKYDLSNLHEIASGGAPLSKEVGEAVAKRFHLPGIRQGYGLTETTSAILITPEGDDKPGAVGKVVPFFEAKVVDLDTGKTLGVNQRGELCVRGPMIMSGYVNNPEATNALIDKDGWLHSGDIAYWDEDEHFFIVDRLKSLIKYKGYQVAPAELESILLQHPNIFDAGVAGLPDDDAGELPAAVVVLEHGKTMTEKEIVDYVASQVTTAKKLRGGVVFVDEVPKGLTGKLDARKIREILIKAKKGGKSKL

C/C(=C1\CCOC(=O)S1)N(C=O)Cc1cnc(C)nc1N
inactive: Potency [1] | outcome [2] | outcome [3] | outcome [4] | Potency [5] | outcome [6] | Potency [7] | outcome [8] | outcome [9] | Potency [10] | Potency [11] | outcome [12] | outcome [13] | outcome [14] | outcome [15] | outcome [16] | outcome [17]

C[C@H]1[C@@H](c2ccccc2)NC(=O)N1C
inactive: Potency [1] | outcome [2] | outcome [3] | outcome [4] | Potency [5] | outcome [6] | Potency [7] | outcome [8] | outcome [9] | Potency [10] | Potency [11] | outcome [12] | outcome [13] | outcome [15] | outcome [16] | outcome [17]

C=CC(=O)OCC1CCCO1 (stereo unspecified)
inactive: Potency [1] | outcome [2] | outcome [3] | outcome [4] | Potency [5] | outcome [6] | Potency [7] | outcome [8] | outcome [9] | Potency [10] | Potency [11] | outcome [12] | outcome [13] | outcome [14] | outcome [15] | outcome [16] | outcome [17]

CC(=O)O[C@@H]1CC2CCC1(C)C2(C)C (stereo partly specified)
inactive: Potency [1] | outcome [2] | outcome [3] | outcome [4] | Potency [5] | outcome [6] | Potency [7] | outcome [8] | outcome [9] | Potency [10] | Potency [11] | outcome [12] | outcome [14] | outcome [15] | outcome [16] | outcome [17]

Cc1cc(-c2ccccc2)nnc1NCCN1CCOCC1
inactive: Potency [1] | outcome [2] | outcome [3] | outcome [4] | Potency [5] | outcome [6] | Potency [7] | outcome [8] | outcome [9] | Potency [10] | Potency [11] | outcome [12] | outcome [13] | outcome [14] | outcome [15] | outcome [17]

CCCCCCCCCCCCCCC(=O)NC(CO)CCCCCCCCCCCCCC (stereo unspecified)
inactive: Potency [1] | outcome [2] | outcome [3] | outcome [4] | Potency [5] | outcome [6] | Potency [7] | outcome [8] | outcome [9] | Potency [10] | Potency [11] | outcome [12] | outcome [14] | outcome [15] | outcome [16] | outcome [17]

CC(C)NCC(O)c1ccc2ccccc2c1 (stereo unspecified)
inactive: Potency [1] | outcome [2] | outcome [3] | outcome [4] | Potency [5] | outcome [6] | Potency [7] | outcome [8] | outcome [9] | Potency [10] | Potency [11] | outcome [12] | outcome [13] | outcome [14] | outcome [15] | outcome [16] | outcome [17]

O=C1c2ccccc2C(=O)c2cc(Cl)ccc21
inactive: activation [1] 2.02% [at 6.98 µM] | activity change, negative = cytotoxicity [2] 5.38% [at 6.97 µM] | activity change, negative = cytotoxicity [3] 3.77% [at 8.39 µM] | activity, negative = inhibition [4] 30% [at 8.39 µM] | activation [5] 2.57% [at 8.36 µM] | viability change, negative = cytotoxic [6] 1.32% [at 8.39 µM] | activity change, negative = inhibition [7] 0.579% [at 10.5 µM] | viability change, negative = cytotoxic [8] -1.2% [at 8.39 µM] | activity change, negative = cytotoxicity [9] 2.26% [at 8.39 µM] | activity, negative = inhibition [10] 54.9% [at 8.39 µM] | activation [11] 8.38% [at 8.39 µM] | viability change, negative = cytotoxic [12] 5.77% [at 8.39 µM] | activity change, negative = cytotoxicity [14] 10.7% [at 6.97 µM] | activation (H2AX phosphorylation) [15] 2.59% [at 14 µM] | activation [16] -0.0803% [at 7.01 µM] | activity change, negative = cytotoxicity [17] 4.41% [at 14 µM]

From PubChem BioAssay (Tox21)
